Data as given in article PMC4552634, “A New Set of Chemical Starting Points with Plasmodium falciparum Transmission-Blocking Potential for Antimalarial Drug Discovery” (PLoS ONE, 2015).
About 3,200 (25%) of roughly 13,000 compounds showed an effect of 50% or more. The list shows a part of the results.

System: P. falciparum stage V gametocytes
Design: BacTiter-Glo ATP luminescence viability of purified stage V gametocytes in 384-well plates, per cent inhibition versus DMSO
Conditions: 48 h, 5 µM; inhibitor

| SMILES | % Inhibition [%] |
| --- | --- |
| CCCCn1c(Sc2ccc(C#N)c([N+](=O)[O-])c2)nnc1-c1cc(OC)cc(OC)c1 [TCMDC-135578] | 32.96 |
| CN(C)CCCNc1ccnc2cc(Cl)ccc12 [TCMDC-123919] | 17.18 |
| COc1ccc(-c2ccc(NC(=O)c3cccc(C#N)c3)cc2)cc1CN1CCC(O)CC1 [TCMDC-132534] | -38.76 |
| O=C(C=Cc1ccc(Cl)c(Cl)c1)NCCCCCN1CCC(CCCNC(=O)/C=C/c2ccccc2)CC1 [TCMDC-139571] | -9.203 |
| CC(C)CNC(=O)c1ccnc(-c2ccc(CNC3Cc4ccccc4C3)cc2)c1 [TCMDC-134254] | 4.563 |
| Fc1ccccc1COc1ccc(Nc2ncnc3ccc(I)cc23)cc1Cl [TCMDC-138627] | 9.829 |
| CCCCC(O)c1cc(O)c2c(c1)OC(C)(C)CC2C1=CCN(Cc2ccc3ccccc3c2)CC1 (stereo not drawn) [TCMDC-131420] | -23.67 |
| Cc1cc(N[C@@H](Cc2ccccc2)C(=O)NCc2cccc(F)c2)nc(NCCCOC(C)C)n1 [TCMDC-134822] | 52.41 |
| Cc1cc2nc(-c3ccc(/C=C/C(=O)NCCCc4ccccc4)cc3)[nH]c2cc1C [TCMDC-140436] | -5.063 |
| COc1cccc2cc(C(=O)N[C@@H](CC(C)C)C(=O)N[C@H](C=NN3CC(=O)NC3=O)CC(C)C)oc12 [TCMDC-136063] | 6.388 |
| Cc1ccc(C(C(=O)Nc2ccc(N3CCNCC3)c(Cl)c2)c2ccccc2)cc1 (centres unmarked) [TCMDC-134292] | 32.74 |
| Cc1noc(C)c1-c1cccc(CNCc2ccc(-c3ccc(-c4nc5cc(C(F)(F)F)ccc5[nH]4)cc3)cc2)c1.O=C(O)C(F)(F)F [TCMDC-133058] | 15.98 |
| Nc1nc(N)c2c(ccc3c2ccn3C2CCCCC2)n1 [TCMDC-137871] | 105.4 |
| CC(C)COc1ccc(Cl)cc1Cc1nc(-c2nc3nc(N4CCN(C)CC4)ccc3[nH]2)cs1 [TCMDC-136876] | 6.698 |
| CCOC(=O)c1c(C)n(-c2ccccc2)c2ccc(OC(=O)c3ccc(S(=O)(=O)N(CC)CC)cc3)cc12 [TCMDC-125723] | 7.356 |
| Cc1ccc(NC(=O)c2cn(-c3ccccc3)nc2-c2ccc(F)cc2)cc1[N+](=O)[O-] [TCMDC-125590] | -12.22 |
| CC(c1cccc(S(=O)(=O)NCc2cccc(C(F)(F)F)c2)c1)N1CCC(N2CCCCC2)CC1 (centres unmarked) [TCMDC-133565] | 5.245 |
| Clc1cc(Cl)c2cc(CNCCCNc3ccc4ccccc4n3)[nH]c2c1 [TCMDC-140495] | 95.02 |
| CN1CCCN(c2ccnc3cc4c(cc23)N(C(=O)c2ccc(Cl)c(Cl)c2)CC4)CC1 [TCMDC-140242] | 99.6 |
| Cc1cccc2nc(-c3ccc(-c4ccc(CN5CCC(C(N)=O)CC5)cc4)s3)[nH]c12.O=C(O)C(F)(F)F [TCMDC-132695] | 10.69 |
| COc1ccc(CNCCCCCNCc2ccc(Cl)c(Cl)c2)cc1Cl [TCMDC-140365] | 23.3 |
| Oc1ccc(CCNc2nc(NCCCOc3ccccc3-c3ccc(C(F)(F)F)cc3)nc(N3CCNCC3)n2)cc1 [TCMDC-134139] | 56.06 |
| O=C(/C=C/c1ccc(Cl)c(Cl)c1)NC1C2CCC1CC(CN1CCC(c3c[nH]c4ccccc34)CC1)C2 (centres unmarked) [TCMDC-139811] | 36.93 |
| O=C(Nc1ccc2c(c1)CCN2C1CCN(Cc2cc(F)cc(F)c2F)C1)c1ccco1 (stereo not drawn) [TCMDC-135071] | -23.05 |
| O=C(Nc1ccc(CN2CCCCC2)cc1)c1ccc(COc2ccc([N+](=O)[O-])cc2)o1 [TCMDC-123727] | -23.78 |

| SMILES | % Inhibition [%] |
| --- | --- |
| O=C(Nc1cccc(-c2ccc(-c3nc4ccc(C(F)(F)F)cc4[nH]3)cc2)c1)c1cccnc1 [TCMDC-136930] | 51.27 |
| COc1ccc(NC(=O)Nc2ccc(-c3cccc(-c4nc5ccccc5[nH]4)c3)cc2)cc1 [TCMDC-133250] | -9.476 |
| Cc1cc(NC(=O)Nc2ccc(Oc3ccccc3)cc2)c2ccccc2n1 [TCMDC-134657] | -9.366 |
| Cc1[nH]c(C)c(-c2ccc(-c3cccc(C(F)(F)F)c3)nc2)c(=O)c1Br [TCMDC-135911] | 22.21 |
| O=C(Nc1cccc2ccccc12)N1CCC(NS(=O)(=O)c2cccc(C(F)(F)F)c2)CC1 [TCMDC-139437] | -43.48 |
| CN1CCC(N(Cc2ccc(-c3ccc(Cl)cc3)cc2)C(=O)Cn2c(CCc3cccc(F)c3F)cc(=O)c3ccccc32)CC1 [TCMDC-141357] | 111.3 |
| COCC(=O)N(Cc1cccc(-c2ccc(CNCCc3ccccc3)cc2)c1)C1CCN(Cc2ccccc2)CC1 [TCMDC-140536] | 103 |
| COc1cc2ncnc(Nc3ccc(OCc4ccccc4)c(I)c3)c2cc1OC [TCMDC-131944] | -25.01 |
| CCN(CCCN1CCCCC1)c1cc(C)nc(Nc2cc(Cl)cc(Cl)c2)n1 [TCMDC-132455] | 8.984 |
| CS(=O)(=O)Nc1ccc2[nH]cc(C3CC4CCC(C3)N4CC3CCC(NC(=O)/C=C/c4ccc(Cl)c(Cl)c4)CC3)c2c1 (centres unmarked) [TCMDC-139807] | 14.27 |
| C[C@@H]1CN(C(c2cccc(O)c2)c2cccc(C(=O)N(C)c3cccc(F)c3)c2)[C@@H](C)CN1C(c1cccc(O)c1)c1cccc(C(=O)N(C)c2cccc(F)c2)c1 (some centres unmarked) [TCMDC-137248] | -16.24 |
| CN(C)CCNC(=O)c1ccc(-c2ccc3c(Nc4ccccc4)c(C(N)=O)cnc3c2)cc1 [TCMDC-138672] | 14.13 |
| CC[C@H](NC(=O)c1c(CC2CCN(CC(C)=O)CC2)c(-c2ccccc2)nc2ccccc12)c1ccccc1 [TCMDC-141946] | 44.22 |
| O=C(Nc1ccc(-c2nc3ccccc3[nH]2)cc1)c1ccc(-c2cccc([N+](=O)[O-])c2)o1 [TCMDC-125805] | -5.454 |
| N#CC1(CCCNCCc2ccc(O)cc2)CCCc2c(O)cccc21 (centres unmarked) [TCMDC-137732] | -11.73 |
| Cc1cccc2nc(-c3ccc(-c4ccc(CN5CCN(C6CCN(C)CC6)CC5)cc4)s3)[nH]c12 [TCMDC-133866] | 107 |
| FC(F)(F)c1ccc2c(NCCNc3ccnc4cc(C(F)(F)F)ccc34)ccnc2c1 [TCMDC-137881] | -4.365 |
| O=C(CC1CCCC1)N(Cc1ccc(-c2ccc(CNC3Cc4ccccc4C3)cc2)cc1)CC1CCCCN1 (centres unmarked) [TCMDC-141446] | 118.1 |
| CCn1c(SCc2ccccc2)nc2c1c(=O)[nH]c(=O)n2C [TCMDC-125734] | -6.834 |
| CCn1c(SC)nnc1C1CCCN(CC(=O)Nc2nc3ccc(OC)cc3s2)C1 (stereo not drawn) [TCMDC-123539] | 2.495 |
| CCc1c(CCNCCCCCCNCCc2ccc(Br)cc2)ccc(O)c1O [TCMDC-132044] | 115.9 |
| O=C(NCCCN1CCOCC1)c1cccc(Nc2nccc(Nc3ccc(Oc4ccccc4)cc3)n2)c1 [TCMDC-138604] | 68.84 |
| c1cc(CN2CCCCC2)cc(-c2cccc(-c3nc4ccccc4[nH]3)c2)c1 [TCMDC-133914] | -55.81 |
| Cc1cccc2nc(-c3ccc(-c4ccc(CNCc5ccc(CN)cc5)cc4)s3)[nH]c12 [TCMDC-132809] | 97.61 |
| Cc1cc(N[C@@H](Cc2ccccc2)C(=O)NC2CCCC2)nc(Nc2ccccc2)n1 [TCMDC-134856] | 16.45 |

| SMILES | % Inhibition [%] |
| --- | --- |
| CN(CCCCCN1CCC(NC(=O)Nc2ccc(Oc3ccccc3)cc2)C1)C(=O)/C=C/c1ccc(Cl)c(Cl)c1 (centres unmarked) [TCMDC-139532] | -7.519 |
| Cc1ccc(Nc2nccc(NCC(O)c3cccc(C)c3)n2)cc1 (stereo not drawn) [TCMDC-136569] | -32.98 |
| N#Cc1c(N)nc(SCC(=O)Nc2cc(C(F)(F)F)ccc2Cl)c(C#N)c1-c1cccs1 [TCMDC-123750] | -5.622 |
| Nc1ncnc2cc(-c3cccc(S(N)(=O)=O)c3)sc12 [TCMDC-135294] | -17.5 |
| Cc1cc(CN2CCC(C(=O)Nc3ccc(-c4nc5ccccc5[nH]4)cc3)CC2)oc1C [TCMDC-124612] | -34.2 |
| COc1ccc2c(=O)c(-c3ccc(OC(F)(F)F)cc3)c(C)[nH]c2c1 [TCMDC-138811] | 45.07 |
| O=C(Nc1cccc(CN2CCN(Cc3ccc(O)cc3)CC2)c1)c1cccc(C(F)(F)F)c1 [TCMDC-141885] | -19.52 |
| COc1cccc(C(NC(=O)c2ccccc2)c2ccc3cccnc3c2O)c1 (centres unmarked) [TCMDC-125755] | 75.54 |
| CC1CN(c2ccc(NC(=O)c3cccs3)cc2)CCN1Cc1cccc(F)c1 (centres unmarked) [TCMDC-135008] | -22.55 |
| CC[C@H]1CN2CC[C@@H]1C[C@H]2[C@H](O)c1cc(N2CCC(O)(c3ccc(Cl)cc3)CC2)nc2ccc(OC)cc12 [TCMDC-141439] | 74.49 |
| COc1ccc(-c2cccc(NC(=O)c3cccs3)c2)cc1CN1CCCN(C)CC1 [TCMDC-132600] | 87.2 |
| CCc1ccccc1-c1csc(C(=O)NCC2CCN(Cc3ccc(C(C)(C)C)cc3)C2)c1 (centres unmarked) [TCMDC-134448] | 91.94 |
| CCC(CC)n1c(COC)cc2c3c(N)nc(N)nc3ccc21 [TCMDC-137313] | -40.93 |
| N#CC(c1cccc(Cl)c1)c1ccc2c(C(F)(F)F)cc(C(F)(F)F)nc2n1 (stereo not drawn) [TCMDC-125544] | 14.86 |
| CCn1c(-c2nc(-c3ccc4c(c3)OCO4)cnc2N)nc2cnccc21 [TCMDC-135178] | 6.285 |
| O=C(NCCCCN1CCC(c2ccc3c(c2OC(=O)c2ccc(NC(=O)c4ccc(Cl)cc4)cc2)CCCC3)CC1)c1ccc(NC(=O)c2ccc(Cl)cc2)cc1 [TCMDC-138644] | 102.3 |
| O=C(Nc1ccc(C(F)(F)F)cc1)Nc1ccccc1N1CCNCC1 [TCMDC-133726] | 29.85 |
| O=C(NC1CC1)c1cnc(N2CCN(Cc3ccc(Cl)cc3)CC2)c(Cl)c1 [TCMDC-134601] | 8.945 |
| O=C(Nc1ccc(Cl)cc1)OCCn1nnnc1C(c1ccc(Cl)cc1)N1CCOCC1 (centres unmarked) [TCMDC-124138] | -11.24 |
| COc1cc2nc(N3CCN(C(=O)c4ccco4)CC3)nc(NCc3ccccc3)c2cc1OC [TCMDC-132028] | 52.38 |
| CCN(CC)CCN(Cc1ccc(-c2ccc(C(F)(F)F)cc2)cc1)C(=O)Cn1c(CCc2cc(F)c(F)c(F)c2)nc(=O)c2ccccc21 [TCMDC-140944] | 66.72 |
| Cn1nccc1C(=O)NCCNCc1cccc(-c2csc(-c3nc4ccccc4[nH]3)c2)c1 [TCMDC-133002] | -62.03 |
| COc1ccc(OC)c(C(O)C(C)NCc2cc(Cl)ccc2O)c1 (stereo not drawn) [TCMDC-137921] | 36.34 |
| COc1ccc(CCNCC(O)c2cccc(Br)c2)c(Cl)c1OC (centres unmarked) [TCMDC-125478] | 12.88 |
